Reference: PubChem BioAssay (EPA / NIEHS)
“And” between values parts separate entries of the source, which are not always exact repeats. Equal values may be shown once. Records with an inconclusive call do not appear. More than one record can exist for a structure, and the calls need not agree. The source made the active and inactive calls. How the source made its calls, unless noted: active means hit-call score of the fitted dose curve at least 0.9, where 1 is the maximum; inconclusive means response in the unintended direction; inactive means score below 0.9.

Columns and labels:
[1] = read-out: Tumor necrosis factor receptor 1 (TNFRSF1A), TNFRSF1A (gene 7132); assay: LTEA_HepaRG_TNFRSF1A: Life Technologies and Expression Analysis (LTEA) Assay for Tumor necrosis factor receptor 1 (TNFRSF1A) using HepaRG (AID 2283535; active means hit-call score of the fitted dose curve at least 0.9, where 1 is the maximum; inactive means score below 0.9); conditions: mRNA level, 48 h; actives raise or lower the signal
How it was run: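 Differentiated human HepaRG cells were exposed in duplicate for 48 h in serum-free induction medium to eight concentrations (top 100 uM, half-log steps, 0.5% DMSO). TNFRSF1A mRNA was quantified by qRT-PCR, normalized to ACTB, GAPDH and POLR2A, then fitted bidirectionally against DMSO.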

[2] = read-out: Thyroid Hormone Responsive (THRSP), THRSP (gene 7069); assay: LTEA_HepaRG_THRSP: Life Technologies and Expression Analysis (LTEA) Assay for Thyroid Hormone Responsive (THRSP) using HepaRG (AID 2283536; active means hit-call score of the fitted dose curve at least 0.9, where 1 is the maximum; inactive means score below 0.9); conditions: mRNA level, 48 h; actives raise or lower the signal
How it was run: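 THRSP transcript quantified by Fluidigm qRT-PCR against three housekeeping genes after 48 h chemical exposure of HepaRG cells in serum-free induction medium; eight-point half-log series, top 100 uM, 0.5% DMSO vehicle, duplicate wells.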

[3] = read-out: Cellular tumor antigen p53 (Homo sapiens) (UniProt P04637); assay: LTEA_HepaRG_TP53: Life Technologies and Expression Analysis (LTEA) Assay for Tumor Protein P53 (TP53) using HepaRG (AID 2283537; active means hit-call score of the fitted dose curve at least 0.9, where 1 is the maximum; inactive means score below 0.9); conditions: mRNA level, 48 h; actives raise or lower the signal
How it was run: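 Read-out is TP53 transcript level by microfluidic qRT-PCR, normalised to three housekeeping genes and fitted bidirectionally against DMSO. Human HepaRG cells received compounds for 48 h, highest concentration 100 uM.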

[4] = read-out: UDP glucuronosyltransferase (UGT1A1), UGT1A1 (gene 54658); assay: LTEA_HepaRG_UGT1A1: Life Technologies and Expression Analysis (LTEA) Assay for UDP glucuronosyltransferase (UGT1A1) using HepaRG (AID 2283538; active means hit-call score of the fitted dose curve at least 0.9, where 1 is the maximum; inactive means score below 0.9); conditions: mRNA level, 48 h; actives raise or lower the signal
How it was run: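 mRNA induction or loss of UGT1A1, by TaqMan qRT-PCR, in duplicate HepaRG wells after 48 h exposure to half-log dilutions topping at 100 uM; DMSO (0.5%) served as baseline.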

[5] = read-out: UDP glucuronosyltransferase (UGT1A6), UGT1A6 (gene 54578); assay: LTEA_HepaRG_UGT1A6: Life Technologies and Expression Analysis (LTEA) Assay for UDP glucuronosyltransferase (UGT1A6) using HepaRG (AID 2283539; active means hit-call score of the fitted dose curve at least 0.9, where 1 is the maximum; inactive means score below 0.9); conditions: mRNA level, 48 h; actives raise or lower the signal
How it was run: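 Human HepaRG cells were dosed for 48 h in serum-free induction medium with 0.5% DMSO vehicle, eight-point half-log series from 100 uM, in duplicate. UGT1A6 mRNA was measured by qRT-PCR, normalized to ACTB, GAPDH, POLR2A, and fitted bidirectionally against DMSO.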

[6] = read-out: X-box binding protein 1 (XBP1), XBP1 (gene 7494); assay: LTEA_HepaRG_XBP1: Life Technologies and Expression Analysis (LTEA) Assay for X-box binding protein 1 (XBP1) using HepaRG (AID 2283540; active means hit-call score of the fitted dose curve at least 0.9, where 1 is the maximum; inactive means score below 0.9); conditions: mRNA level, 48 h; actives raise or lower the signal
How it was run: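 Differentiated human HepaRG cells in serum-free induction medium were exposed in duplicate for 48 h to eight half-log concentrations up to 100 uM in 0.5% DMSO. XBP1 mRNA was quantified by qRT-PCR, normalised to ACTB, GAPDH and POLR2A, with bidirectional fitting against DMSO.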

[7] = LTEA_HepaRG_LDH_cytotoxicity: Cytotoxicity Assessment in the Life Technologies and Expression Analysis (LTEA) Assay (AID 2283563);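 on AC50: LDH activity released into spent culture medium as a marker of cell death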
How it was run: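 Differentiated human HepaRG cells, plated 48 h beforehand, were switched to serum-free induction medium and exposed for 48 h to eight half-log concentrations (top 100 uM) in 0.5% DMSO. LDH was measured in spent medium; activity was fitted relative to DMSO vehicle.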

[8] = ATG_XTT_Cytotoxicity: Cytotoxicity Assessment in the Attagene TRANS-FACTORIAL HepG2 Assay (AID 2283584)
How it was run: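 HepG2 human liver cells, transiently transfected with multiple GAL4-UAS reporter units, were dosed and read at 24 h by XTT as cell number. Loss of signal was fitted relative to DMSO negative control baseline.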

[9] = TOX21_p53_BLA_p2_viability: Viability Assessment in the Tox21 HCT-116 p53 Agonism Beta-lactamase Assay, Phase 2 (AID 2283591);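 further: compound exposure lasted 16 h at 37 °C; actives lower the ATP signal meaning cytotoxicity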
How it was run: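 Cytotoxicity readout: CellTiter-Glo ATP luminescence, 30 min at room temperature, after the beta-lactamase read. Cells were HCT116 exposed 16 h at 37C to compounds pin-transferred at 217-fold dilution from DMSO stocks.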

[10] = target: Cellular tumor antigen p53 (Homo sapiens) (UniProt P04637); assay: TOX21_p53_BLA_p2_ratio: Tox21 HCT-116 p53 Agonism Beta-lactamase Assay, Ratio, Phase 2 (AID 2283592)
Cellular tumor antigen p53 (Homo sapiens), sequence (P04637 whole entry, looked up): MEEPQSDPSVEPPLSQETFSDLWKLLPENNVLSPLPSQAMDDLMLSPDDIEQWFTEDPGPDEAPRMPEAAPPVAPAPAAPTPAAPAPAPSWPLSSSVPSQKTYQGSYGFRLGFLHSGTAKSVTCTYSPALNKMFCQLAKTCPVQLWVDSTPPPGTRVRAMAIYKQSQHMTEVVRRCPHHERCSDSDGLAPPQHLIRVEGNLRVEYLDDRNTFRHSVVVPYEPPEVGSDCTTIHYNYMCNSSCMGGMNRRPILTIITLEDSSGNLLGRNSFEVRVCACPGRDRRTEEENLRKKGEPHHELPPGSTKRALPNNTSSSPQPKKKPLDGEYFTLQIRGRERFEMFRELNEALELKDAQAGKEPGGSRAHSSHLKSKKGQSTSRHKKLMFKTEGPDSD
How it was run: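 Ratio endpoint: beta-lactamase cleavage of CCF4-AM, blue (460 nm) over green (530 nm). HCT116 reporter line; 16 h treatment, 37C; substrate 2 h RT.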

[11] = TOX21_p53_BLA_p3_viability: Viability Assessment in the Tox21 HCT-116 p53 Agonism Beta-lactamase Assay, Phase 3 (AID 2283593);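 further: cells exposed to compound for 16 h before reading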
How it was run: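 Cellular ATP was quantified by CellTiter-Glo luminescence, read after 30 min at room temperature. Beforehand, HCT116 cells (4000/well) received compound 5 h post-seeding, 217-fold diluted from DMSO, then incubated 16 h at 37C.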

[12] = target: Cellular tumor antigen p53 (Homo sapiens) (UniProt P04637); assay: TOX21_p53_BLA_p3_ratio: Tox21 HCT-116 p53 Agonism Beta-lactamase Assay, Ratio, Phase 3 (AID 2283596)
How it was run: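 Cells were seeded at 4000/well, rested 5 h at 37C, then dosed with DMSO compound solutions (217-fold dilution) for 16 h. CCF4-AM substrate was loaded for 2 h at room temperature, and the 460/530 nm emission ratio was fitted for gain of signal versus DMSO.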

[13] = TOX21_p53_BLA_p4_viability: Viability Assessment in the Tox21 HCT-116 p53 Agonism Beta-lactamase Assay, Phase 4 (AID 2283597);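 further: hits lower the luminescence signal meaning cytotoxicity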
How it was run: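 Cytotoxicity was inferred from loss of CellTiter-Glo luminescence. HCT116 cells had been dosed with compounds after 5 h plating, incubated 16 h at 37C and 5% CO2, and exposed to the CCF4-AM substrate for 2 h.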

[14] = target: Cellular tumor antigen p53 (Homo sapiens) (UniProt P04637); assay: TOX21_p53_BLA_p5_ratio: Tox21 HCT-116 p53 Agonism Beta-lactamase Assay, Ratio, Phase 5 (AID 2283599)
How it was run: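 Beta-lactamase reporter ratio (blue 460 nm over green 530 nm, 405 nm excitation) after 2 h CCF4-AM loading, in HCT-116 cells exposed 16 h at 37 C to compounds pinned at 217-fold dilution. Increases relative to DMSO baseline scored.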

[15] = TOX21_p53_BLA_p5_viability: Viability Assessment in the Tox21 HCT-116 p53 Agonism Beta-lactamase Assay, Phase 5 (AID 2283600)
How it was run: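 Luciferase-coupled ATP quantitation of cells treated for 16 h (37C, 5% CO2) with test chemicals delivered in DMSO via a 217-fold dilution; 4000 cells/well; reagent incubated 30 min at room temperature before luminescence reading.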

[16] = target: Cellular tumor antigen p53 (Homo sapiens) (UniProt P04637); assay: TOX21_p53_BLA_p4_ratio: Tox21 HCT-116 p53 Agonism Beta-lactamase Assay, Ratio, Phase 4 (AID 2283601)
How it was run: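 Signal is the blue/green (460nm/530nm) ratio of cleaved versus uncleaved CCF4-AM substrate, read after 2 h substrate loading. Cells were HCT116 carrying the p53-responsive beta-lactamase reporter, dosed 16 h at 37C, 5% CO2; CellTiter-Glo measured in parallel.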

[17] = Tanguay_ZF_120hpf_YSE_legacy: (Legacy) Oregon State University Tanguay Lab 120 Hour Post-fertilization zebrafish Assay for Yolk Sac Edema (AID 2283634);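 on AC50: actives raise the incidence of yolk sac edema above the DMSO baseline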
How it was run: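 Tropical 5D wild-type embryos, dechorionated with pronase at 4 hpf, were exposed singly from 6 hpf to 120 hpf under static, sealed, dark conditions at 28C with 0.64% DMSO final. Yolk sac edema was scored present/absent by brightfield microscopy.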

[18] = Tanguay_ZF_120hpf_AXIS_legacy: (Legacy) Oregon State University Tanguay Lab 120 Hour Post-fertilization zebrafish Assay for Body Axis Malformation (AID 2283635);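 on AC50: potency for an increased fraction of larvae scored with body axis malformation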
How it was run: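 Tropical 5D wild-type zebrafish embryos, dechorionated with pronase at 4 hpf, were placed singly in wells at 6 hpf and exposed statically to test chemical (0.64% DMSO final) at 28C until 120 hpf, then scored by brightfield for body axis defects.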

TIMP1, TIMP1 (gene 7076) = assay: LTEA_HepaRG_TIMP1: Life Technologies and Expression Analysis (LTEA) Assay for TIMP1 using HepaRG (AID 2283534; active means hit-call score of the fitted dose curve at least 0.9, where 1 is the maximum; inactive means score below 0.9;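 further: TaqMan qRT-PCR signal normalized to ACTB GAPDH and POLR2A housekeeping genes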); conditions: mRNA level, 48 h; actives raise or lower the signal
How it was run: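 Differentiated human HepaRG cells in serum-free induction medium were exposed 48 h to chemicals (8 half-log concentrations, top 100 uM, 0.5% DMSO). TIMP1 mRNA was quantified by TaqMan qRT-PCR, normalized to ACTB/GAPDH/POLR2A; bidirectional fit versus DMSO.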

[19] = Tanguay_ZF_120hpf_MORT_legacy: (Legacy) Oregon State University Tanguay Lab 120 Hour Post-fertilization zebrafish Assay for Mortality (AID 2283633);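 on AC50: fitted as increase in binary mortality versus DMSO negative control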
How it was run: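 Dechorionated Tropical 5D wild-type zebrafish embryos, one per well from 6 hpf, were statically exposed at 28C in the dark until 120 hpf (0.64% DMSO final). Mortality was scored as present/absent by brightfield microscopy, fitted positively versus DMSO.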

Measured: AC50

CC(C)(C)OOC(=O)c1ccccc1
not listed: TIMP1, TIMP1 (gene 7076) | [19]
inactive: all other assays above

N#CC(Br)Br
inactive: TIMP1, TIMP1 (gene 7076) | [1] | [2] | [4] | [5] | [6] | [7] | [19] | [18]

c1ccc(N=Nc2ccccc2)cc1
not listed: [1] | [8] | [9] | [11] | [13] | [15] | [16] | [19]
inactive: all other assays above

CCC(C)c1ccc(O)cc1 (stereo unspecified)
not listed: [9] | TIMP1, TIMP1 (gene 7076) | [19]
inactive: all other assays above

CCCCCCCCOC(=O)c1ccc(C(=O)OCCCCCCCC)c(C(=O)OCCCCCCCC)c1
not listed: [10] | TIMP1, TIMP1 (gene 7076)
inactive: all other assays above

ClC1=C(Cl)C2(Cl)C3C(Cl)C=CC3C1(Cl)C2(Cl)Cl (stereo unspecified)
active: [3] 14.1 µM | [4] 2.86 µM | [9] 85.9 µM | [11] 46.1 µM and 69.6 µM | [13] 45.8 µM | [15] 75 µM
inactive: [1] | [2] | [5] | [6] | [7] | [8] | [9] | [10] | [12] | [13] | [14] | [15] | [17] | [18]

CCNS(=O)(=O)C(F)(F)C(F)(F)C(F)(F)C(F)(F)C(F)(F)C(F)(F)C(F)(F)C(F)(F)F
inactive: TIMP1, TIMP1 (gene 7076) | [1] | [4] | [5] | [7] | [19]
active: [2] 48.2 µM | [6] 48.2 µM | [17] 43 µM | [18] 55.9 µM

c1ccc2c(c1)oc1ccccc12
not listed: [1] | [8] | [9] | [16]
inactive: all other assays above

CN(C)c1ccc(C(=O)c2ccc(N(C)C)cc2)cc1
active: [4] 13.2 µM | [10] 748 nM and 1.29 µM | [12] 826 nM and 1.65 µM | [14] 690 nM and 351 nM | [16] 907 nM and 463 nM | [19] 9.64 µM | [17] 25.4 µM | [18] 25.2 µM
not listed: [11] | TIMP1, TIMP1 (gene 7076)
inactive: all other assays above

Cc1ccc(N)cc1
not listed: [8] | [9] | [11] | [16] | [18] | [19]
inactive: all other assays above

Oc1ccccc1Cl
not listed: [8] | [9] | [13] | [16] | [17] | [18] | [19]
inactive: all other assays above

O=C(N[C@H](c1ccccc1)[C@@H]1CN2CCC1CC2)c1c(Cl)ccc(C(F)(F)F)c1Cl
inactive: [2] | [3] | [9] | [10] | [14] | [15] | [17]
active: [1] 73.9 µM | [4] 63.8 µM | [5] 68.2 µM | [6] 73.9 µM | [7] 51.9 µM | [19] 26.7 µM | [18] 1.27 µM

c1ccc2c(c1)-c1cccc3cccc-2c13
active: [4] 16.1 µM
not listed: [7] | [9] | [15] | [16] | TIMP1, TIMP1 (gene 7076) | [19]
inactive: all other assays above

OCCOCCO
inactive: [1] | [2] | [4] | [5] | [6] | [7] | [8] | [17] | [18]

Cn1cc(-c2ccccc2)c(=O)c(-c2cccc(C(F)(F)F)c2)c1
active: [4] 8.71 µM | [6] 15 µM
not listed: [9] | [11] | [13] | [15] | TIMP1, TIMP1 (gene 7076) | [19]
inactive: all other assays above

O=[N+]([O-])c1ccc(Oc2ccc(Cl)cc2Cl)cc1
active: [7] 73.8 µM
not listed: [4] | TIMP1, TIMP1 (gene 7076) | [19]
inactive: all other assays above

O=C(Oc1ccc(Br)cc1)N1CCN2CCC1CC2
active: [2] 34.8 µM | [18] 38.3 µM
not listed: [7] | [8] | [10] | [12] | [14] | [16] | TIMP1, TIMP1 (gene 7076)
inactive: all other assays above
